Screening results as filed in PubChem.
Rows were chosen to be rich in hits. Some 4% of all compounds tested hit in one or more screens of this group.
FBA Mtb inh = Mtb fructose-bisphosphate aldolase inhibition; inhibition, % at 1 µM; purified M. tuberculosis FBA, fluorescence read-out; hit rate 2.3% among 360,000; in the data active = inhibition above about 27%;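 note: 0% = vehicle and 100% = reference inhibitor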
Mtb bLac sens = beta-lactam sensitization of Mtb H37Rv | M. tuberculosis H37Rv growth with meropenem, percent inhibition | hit rate 0.27% among 330,000 | inhibition, % at 25 µM | AID 434955; call rule not given here;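 note: growth measured after seven days incubation then overnight dye step; 0% = bacteria only wells and 100% = bacteria with antibiotic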
RecA splice inh = Mtb RecA intein splicing inhibition | inhibition, % (test concentration not listed) | hit rate 0.75% among 290,000 | cell-free RecA intein splicing, fluorescence; in the data active = inhibition above about 30%;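 note: 0% = vehicle wells and 100% = reference inhibitor control wells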
GDH-TPI counter = inhibits GDH-TPI coupling enzymes, artifact for Mtb FBA screen; inhibition, % at 4.8 µM; GDH-TPI coupled enzyme counterscreen, NADH absorbance; hit rate 1.2% among 360,000; in the data active = inhibition above about 30%;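 note: 0% = DMSO wells and 100% = wells lacking the enzyme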
Rv3671c inh = inhibits the M. tuberculosis serine protease Rv3671c | P9WHR9 | inhibition, % at 5.96 µM | hit rate 0.048% among 320,000; in the data active = inhibition above about 38%;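 note: extracellular domain of Rv3671c used as enzyme; 0% = enzyme with DMSO and 100% = no enzyme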
Target sequence (P9WHR9 whole entry, looked up, the tested form may be a part): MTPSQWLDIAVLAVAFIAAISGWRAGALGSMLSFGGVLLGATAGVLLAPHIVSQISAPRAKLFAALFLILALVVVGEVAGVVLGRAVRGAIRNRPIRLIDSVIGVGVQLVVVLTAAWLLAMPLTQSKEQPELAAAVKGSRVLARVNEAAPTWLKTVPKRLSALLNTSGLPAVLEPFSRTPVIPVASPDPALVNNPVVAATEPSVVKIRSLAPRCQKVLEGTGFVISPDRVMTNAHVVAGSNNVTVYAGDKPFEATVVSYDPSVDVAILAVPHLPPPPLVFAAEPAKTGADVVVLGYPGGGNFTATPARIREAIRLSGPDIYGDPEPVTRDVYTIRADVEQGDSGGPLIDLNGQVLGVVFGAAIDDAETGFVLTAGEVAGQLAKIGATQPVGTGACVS
Mtb UGM inh = blocks M. tuberculosis UGM enzyme | P9WIQ1 | purified UGM, fluorescence polarization probe displacement | hit rate 0.06% among 320,000 | inhibition, % at 10 µM | AID 504406; in the data active = inhibition above about 10%, passing the limit was not always enough
An asterisk follows results filed as active; . = no result given.

SMILES | FBA Mtb inh | Mtb bLac sens | RecA splice inh | GDH-TPI counter | Rv3671c inh | Mtb UGM inh
CN(C)/C=C/C(=O)c1cccc(Cl)c1 | -3.2 | 1.5 | -1.4 | 42.3* | -4.3 | 1.4
CCOc1cc(/C=C(/C#N)C(=O)Nc2ccc(O)cc2)cc(Br)c1O | -20.6 | -1.6 | 60.5* | 1.9 | -0.5 | -14.7
Cc1ccc(C=NNC(=O)C(=O)Nc2ccc(Cl)c([N+](=O)[O-])c2)cc1 | -1.1 | . | . | . | . | .
CN(c1ccccc1)S(=O)(=O)c1nnc(NC(=O)c2ccco2)s1 | 0.9 | 1.9 | -0.5 | 27.5 | 1.8 | 0.6
CCOC(=O)c1[nH]c(=S)n(-c2ccccc2)c1C(=O)OCC | 3.8 | . | . | 8.2 | . | .
Cc1c(C(=O)N2CCCC2)sc(NC(=O)c2ccccc2)c1C#N | -1.2 | 4.5 | 0.8 | 25.9 | -3.8 | 3.3
O=C(N/C(=C/C=C/c1ccccc1)C(=O)N1CCOCC1)c1ccccc1Cl | 2.7 | -9.7 | -0.4 | 21.7 | 7.1 | -4.6
Cc1ccn2cc(-c3ccc(NS(=O)(=O)c4ccccc4)cc3)nc2c1 | 5.7 | 4.7 | 6.6 | 8.0 | -17.7 | .
O=C(O)c1cccc(Cn2c(Cl)c(/C=N/NC(=O)c3ccco3)sc2=O)c1 | -1.7 | -9.6 | 2.5 | 46.5* | -5.5 | 0.1
CCOc1cc(/C=C2\SC(=S)N(C(C(=O)O)c3ccccc3)C2=O)ccc1O (stereo not given) | -18.4 | 0.0 | 7.0 | 37.5* | -63.5 | -10.6
Cc1ccccc1N=C/C=C1\N(C)c2ccccc2C1(C)C | 2.1 | 7.4 | -3.5 | 34.9* | -25.0 | -1.2
CCOC(=O)Cc1c(C)nc2c(-c3ccccc3)c(C)[nH]n2c1=O | 23.4 | 50.9 | -1.2 | 8.8 | 3.9 | .
Cc1ccc(C)c(OCCC(=O)OCc2csc(CC(=O)Nc3ccccc3C)n2)c1 | -2.2 | . | . | -4.6 | . | .
CCOC(=O)c1cc(-c2ccccc2C)nn1CC1CC(c2cccnc2)=NO1 (stereo not given) | -1.0 | 3.4 | . | 2.0 | -5.3 | -1.8
CC(C)NC(=O)c1cc2c(-c3ccc(Cl)cc3)nn(C)c2s1 | 12.1 | -1.3 | 1.2 | 2.4 | -9.2 | -0.8
Cc1ccc2nc(/C(C#N)=C\c3cc(C)n(-c4cccc([N+](=O)[O-])c4)c3C)[nH]c2c1 | -0.1 | 97.0 | 2.1 | 31.6* | -0.6 | -2.0
COC1=C/C(=C/c2c(O)c(C#N)c3ccccn23)C=CC1=O | 7.6 | 4.8 | -258.8 | 44.2* | 12.1 | -3.8
Cc1cc(C)nc(N/N=C/c2ccco2)n1 | -2.4 | -1.7 | -5.7 | 31.5* | -2.6 | 0.6
O=c1[nH]nc(-c2n[nH]c(=O)o2)o1 | -1.4 | . | . | 9.6 | . | .
CC1CCCN(CCCNC(=O)c2ccc3c(c2)N(Cc2ccccc2F)C(=O)c2ccccc2S3(=O)=O)C1 (stereo not given) | 4.7 | -1.1 | -1.9 | -3.5 | -7.3 | -1.1
Cc1ccc2nc(C)c(C(=O)N/N=C/c3ccc(N4CCOCC4)cc3)cc2c1 | -3.2 | -3.0 | -13.2 | 41.2* | 7.6 | -0.6
COc1ccc2c(c1)oc(=O)c1cc(OC)ccc12 | 137.9* | 1.0 | -2.9 | -0.7 | -30.5 | 2.2
COc1ccc(NC(=O)CN(C)C(=O)c2oc3ccccc3c2C)cc1 | -6.1 | 5.3 | -2.0 | -3.2 | 5.2 | -1.1
CCCNC(=O)Nc1nc2ccccc2s1 | 4.5 | -7.6 | -0.2 | -1.3 | 0.1 | 2.7
COc1cc(C(=O)NCC(=O)Nc2c(C)cccc2C)ccc1OCC(=O)N1CCOCC1 | 4.5 | -10.3 | . | -1.8 | 0.3 | -1.9
SMILES | FBA Mtb inh | Mtb bLac sens | RecA splice inh | GDH-TPI counter | Rv3671c inh | Mtb UGM inh
COc1ccccc1NS(=O)(=O)c1cc(N)ccc1N1CCCC1 | 1.6 | 0.5 | . | 5.2 | 2.5 | 23.5*
CCCCn1c(N)c(N(C)C(=O)C2CC(=O)N(Cc3ccco3)C2)c(=O)[nH]c1=O (stereo not given) | 2.3 | -4.0 | . | 9.9 | -0.7 | 1.9
CN1CCc2c(sc3nc(SCC(N)=O)n(-c4ccc(Cl)cc4)c(=O)c23)C1 | 9.7 | -2.4 | 15.2 | 32.4* | -9.1 | -0.9
COc1ccc(Br)cc1C=NNS(=O)(=O)c1ccc(C)cc1 | -0.6 | . | . | 7.6 | . | .
O=C(Cc1nc2ccccc2[nH]c1=O)c1ccccc1 | -7.5 | . | . | 5.5 | . | .
CCSc1nc(-c2ccc(OC)cc2)cc(-c2ccccc2)c1C#N | 1.4 | 11.2 | -0.8 | 6.2 | 0.5 | -1.5
CN(C)S(=O)(=O)c1ccc(-c2cn3ccccc3n2)cc1 | 159.8* | 1.8 | 1.6 | 7.4 | -12.0 | 1.2
Cc1cc(-c2ccccc2)nc(N/N=C/c2ccccc2)n1 | 3.8 | 40.1 | -5.4 | 16.9 | -1.1 | -2.0
CCn1c(=S)sc2c(=O)n(-c3ccccc3)c(=S)[nH]c21 | -0.4 | 8.6 | 0.6 | 35.4* | 2.9 | 0.1
